Bioassay records from PubChem BioAssay.
CCHF vOTU inh-1 – CCHFV vOTU protease inhibition; inhibition, % at 11.5 µM; 370,000 compounds, 0.55% hits; AID 651958; Pep-AMC fluorescence; note: 0% = vehicle wells with enzyme and 100% = no enzyme wells
Vc quorum ag – induces V. cholerae light production without autoinducers; V. cholerae BH1578 lux reporter, luminescence, 6 h; AID 588436; activation, % at 18.7 µM; 350,000 compounds, 0.16% hits; in the data active = activation mostly above about 9.7%, no sharp cut-off
SSB-PriA inh – inhibitors of Klebsiella pneumoniae PriA binding to SSB C-terminal tail. AlphaScreen SSBct-PriA binding, biotinylated peptide. inhibition, % at 33 µM. 430,000 compounds, 0.6% hits; in the data active = inhibition mostly above about 37%, no sharp cut-off; inactive = mostly below about 20%;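 note: plate controls were negative control peptide for no effect and reference peptide for full effect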
TcdB GH inh – blocks C. difficile toxin B glycohydrolase activity. 350,000 compounds, 0.24% hits. TcdB glycohydrolase enzymatic assay, plate reader. inhibition, % at 9.99 µM. P18177; in the data active = inhibition above about 10%
PrPC TRFRET – cell surface PrPC inhibition, primary TR-FRET screen; P04156; TR-FRET read-out; inhibition, % at 13.8 µM; 370,000 compounds, 0.43% hits; AID 720596; in the data active = inhibition above about 24%; note: 0% = median of the test wells and 100% = reference compound wells
VHR inh abs – blocks human VHR1 dual specificity phosphatase; P51452; recombinant VHR phosphatase, pNPP absorbance; inhibition, % at 13.3 µM; 290,000 compounds, 0.52% hits; AID 1654; in the data active = inhibition above about 50%
CCHF vOTU inh-2 – confirmation of CCHF virus vOTU protease inhibitors; inhibition, % at 11.5 µM; shares compounds with CCHF vOTU inh-1; 1,900 compounds, 17% hits; Recombinant CCHFV vOTU, Pep-AMC fluorescence
PrPC TRFRET cf – confirmation of inhibitors of cell surface human prion protein | shares compounds with PrPC TRFRET | cell surface PrPC level, TR-FRET | inhibition, % at 13.8 µM | 1,500 compounds, 65% hits | AID 743200; in the data active = inhibition above about 25%
LD9 tox – kills or reduces viability of LD9 cells in PrPc counter-screen; shares compounds with PrPC TRFRET; LD9 cells cytotoxicity, luminescence viability; inhibition, % at 13.8 µM; 1,500 compounds, 29% hits; AID 743201; in the data active = inhibition above about 9.5%
* marks the source's active call; other numbers are inactive results; i = inactive; nt = not tested or not shown. Most compounds without a hit are left out; they make up all but 1.5% or so of the library. Cut-off read from the data, not from the text of the source, unless noted: active = inhibition above about 30%; inactive = the rest.

SMILES	CCHF vOTU inh-1	Vc quorum ag	SSB-PriA inh	TcdB GH inh	PrPC TRFRET	VHR inh abs	PrPC TRFRET cf	LD9 tox	others
Cc1ccc(NC(=O)CSc2ncnc3ccccc23)cc1S(=O)(=O)N1CCOCC1	-6	0	-2	0	61*	21	55*	-11
O=C(NCCN1CCOCC1)c1ccc2c(c1)N(Cc1ccccc1F)C(=O)c1ccccc1S2	-11	i	1	2	0	-28	nt	nt
O=C(OCC(=O)N1CCOCC1)c1ccc(F)cc1Cl	15	0	-5	-1	-4	11	nt	nt
CC(C)Cc1ccc(C(C)C(=O)Nc2ccc(O)cc2)cc1 (centres undefined)	30*	i	15	1	28*	22	21	0	CCHF vOTU inh-2=2
O=C(CSc1c(-c2ccccc2)[nH]c2ccccc12)Nc1ccccc1C(F)(F)F	nt	nt	10	nt	nt	nt	nt	nt
CCOc1cc(C(=S)N2CCCC2)ccc1OCc1ccccc1	3	-1	6	0	27*	46	7	-5
C=C(C)C(=O)Nc1cccc(C2=NOC3(C2)C[C@@H](C(N)=O)N(C(=O)[C@H]2CCC(=O)N2)C3)c1 (some centres undefined)	9	i	-5	1	50*	30	38*	-2
CCc1nc2c(OCCC3CCCCC3)cccn2c1N(C)C(=O)CC(C)C	18	-1	nt	1	5	nt	nt	nt
Oc1c(CN2CCCCC2)cc(Br)c2cccnc12	70*	0	78	nt	32*	2	4	16*	CCHF vOTU inh-2=-7
O=C(CCc1ccccc1Br)NCCSC1CCOCC1	nt	nt	-11	nt	nt	nt	nt	nt
CO[C@@H](CNC(=O)C(=O)Nc1cc(C)on1)c1cccc(F)c1	nt	nt	-10	nt	nt	nt	nt	nt
O=C(NCc1ccncc1)[C@@H]1CCCN1C(=O)[C@H]1CCCN1C(=O)c1cccs1	9	nt	nt	1	2	nt	nt	nt
COc1ccc(S(=O)(=O)N(CC(C)C)C2CCS(=O)(=O)C2)cc1 (centres undefined)	nt	nt	12	nt	nt	nt	nt	nt
NC(=S)c1cn(C2OC(CO)C(O)C2O)c2ncnc(N)c12 (centres undefined)	-2	-6	-7	-1	28*	36	37*	37*
CCCCn1c(NC(=O)c2ccco2)c(S(=O)(=O)c2ccc(C)cc2)c2nc3ccccc3nc21	-12	0	-8	0	20	29	nt	nt
CC(=O)OC1(C)CC(C)C(=O)C(C(O)CC2CC(=O)NC(=O)C2)C1 (centres undefined)	6	-1	-1	nt	91*	nt	101*	55*
CCCCCCCCCCCCCCCC[n+]1cccc2ccccc21	44*	0	16	4	40*	1	51*	55*	CCHF vOTU inh-2=70*
CC(C)CS(=O)(=O)Nc1ccc2c(c1)N(S(=O)(=O)c1ccccc1)CCC2	nt	nt	6	nt	nt	nt	nt	nt
O=C(Nc1ccn2nccc2c1)c1ccc2nsnc2c1	nt	nt	1	nt	nt	nt	nt	nt
CC1OC(CC(=O)O)CC2=C1C(=O)c1c(O)cccc1C2=O (centres undefined)	93*	i	3	0	71*	nt	86*	98*	CCHF vOTU inh-2=98*
COc1ccc(Cn2c(SCC(=O)Nc3cc(C)ccc3OC)nc3c(sc4ncccc43)c2=O)cc1	nt	nt	-1	nt	nt	nt	nt	nt
Cc1ccc(-c2csc(-c3nnn(-c4cccc(F)c4)c3C)n2)cc1	nt	nt	-9	nt	nt	nt	nt	nt
Cc1cc(C)nc(NS(=O)(=O)c2ccc(NC(=S)NC(=O)c3ccccc3[N+](=O)[O-])cc2)n1	nt	nt	-8	nt	nt	nt	nt	nt
O=C1Nc2ccccc2CCc2ccccc21	-7	i	0	2	-1	nt	nt	nt
COc1ccc2nc(NC(=O)c3cccs3)sc2c1	-2	-1	-6	1	27*	21	15	4
SMILES	CCHF vOTU inh-1	Vc quorum ag	SSB-PriA inh	TcdB GH inh	PrPC TRFRET	VHR inh abs	PrPC TRFRET cf	LD9 tox	others
COCCC1CCCCN1C(=O)c1cc(COc2cccc(C(C)=O)c2)on1 (centres undefined)	-8	0	-16	-4	7	18	nt	nt
O=C1C(=O)N(CCCn2ccnc2)C(c2ccc(Cl)cc2)/C1=C(\O)c1ccc2c(c1)OCCO2 (centres undefined)	48*	0	nt	0	32*	-14	12	-4	CCHF vOTU inh-2=-12
CCN(c1cccc(C(F)(F)F)c1)S(=O)(=O)c1ccc2c(c1)CCN2C(C)=O	42*	i	-20	nt	80*	6	18	-4	CCHF vOTU inh-2=2
Cc1ccc(NS(=O)(=O)c2ccc(Cl)c(N=Nc3c(O)[nH]c(=O)[nH]c3=O)c2)cc1Cl	13	-2	-12	0	-5	nt	nt	nt
COc1cc2cc(Br)cc(Br)c2nc1C	13	-7	-57	nt	63*	0	89*	-3
CCOC(=O)c1sc(NC(=O)CSc2ccc(Cl)cc2)c(C(=O)OCC)c1C	nt	nt	-8	nt	nt	nt	nt	nt
CC(C)[C@H](NC(=O)OC(C)(C)C)c1nnc(S(=O)(=O)Cc2c(F)cccc2Cl)o1	-5	0	-5	0	30*	13	28*	66*
CCCCCCCCCCCCCCCC[n+]1ccccc1	38*	0	-2	3	28*	nt	39*	36*	CCHF vOTU inh-2=37*
CCCC(=O)Nc1ccc(C(=O)NNC(=S)NC(=O)c2ccc(Br)o2)cc1	-10	0	-7	1	32*	24	0	-3
Brc1cc(Br)c2ncnc(N3CCCCC3)c2c1	6	-5	-50	nt	75*	21	111*	-1
Nc1ccc2c(c1)C(=O)C(=O)c1ccccc1-2	101*	-1	14	nt	64*	17	61*	99*	CCHF vOTU inh-2=97*
